Results reported in the supplement of paper PMC3842684.

How the values were obtained:
[1] = tested on: P. falciparum NF54-pfs16-GFP early (I-III) stage gametocytes; assay: relative % inhibition of viable gametocyte number; higher = more gametocytocidal; details: stage: early (I-III) gametocyte, incubation 72 h
In short: (§1)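 In 384-well poly-D-lysine imaging plates, NF54 pfs16-GFP gametocytes (magnet-isolated, early I/IIa on day 2 or late on day 8; 10% parasitaemia, 0.1% haematocrit) received compound in duplicate at 5 or 0.5 µM. Plates stood 72 h at 37°C in 5% CO2 and 5% O2, then overnight with MitoTracker Red before confocal imaging, where elongated GFP objects with MitoTracker signal above cut-off counted as viable. Relative inhibition was calculated against vehicle and positive-control wells on the same plate.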

[2] = tested on: P. falciparum NF54-pfs16-GFP late (IV-V) stage gametocytes; assay: as above; details: stage: late (IV-V) gametocyte, incubation 72 h
In short: as §1

| Structure (SMILES) | relative % inhibition ([1]; 0.5 µM) | relative % inhibition ([1]; 5 µM) | relative % inhibition ([2]; 0.5 µM) | relative % inhibition ([2]; 5 µM) |
| --- | --- | --- | --- | --- |
| Cc1ccc(-c2cc3c(SCC(=O)Nc4cc(C(F)(F)F)ccc4Cl)nccn3n2)cc1 | -5.62% | -12% | 14.7% | -15.9% |
| CCCCCCOC(=O)C1=C(C)NC(=O)NC1c1ccccc1F (stereo unspecified) | 9.08% | 4.18% | -3.35% | 3.92% |
| COCCn1c(C)nc2ccccc2c1=O | 9.29% | 10.1% | 43.2% | 16.8% |
| O=c1cc(NC2CCN(CCCc3ccccc3)CC2)c2cc(Cl)ccc2o1 | 10.6% | 79.8% | -5.8% | -6.17% |
| CC1CN(C(=O)c2sc3ccccc3c2Cl)CC(C)O1 (stereo unspecified) | -11.1% | 1.13% | 6.08% | -5.12% |
| Oc1ccc(-c2nc(-c3ccc4oc5ccc(-c6[nH]c(-c7ccc(O)cc7)nc6-c6ccccc6)cc5c4c3)c(-c3ccccc3)[nH]2)cc1 | 92.1% | 107% | 3.61% | 52.7% |
| CCOC(=O)c1cnc2ccc(OC)cc2c1NCc1ccccc1 | 26.4% | 17.1% | 10.1% | 2.07% |
| CC(NCc1ccccc1)c1cc(Cl)ccc1O (stereo unspecified) | 15.7% | 89.5% | 15.3% | 53.3% |
| CC1CC2=C(CC1CNCCCN(C)C)C(C)(C)CCC2 (stereo unspecified) | 33.8% | 97.1% | 20.7% | 85.3% |
| O=C(CCc1ccccc1)c1ccccc1OCC(O)CN1CCCCC1 (stereo unspecified) | 12.7% | 96.8% | 15% | 48.2% |
| COc1ccccc1C(=O)ON=C(N)Cc1cccc2ccccc12 | 13.9% | 78% | 5.05% | 92.5% |
| CCOC(=O)c1cnc2ccc(CC)cc2c1O | -8.43% | 42.6% | 73.6% | 79.8% |
| COc1ccc(C2c3ccc4ccccc4c3Oc3ncn(CCCn4ccnc4)c(=N)c32)cc1OC (stereo unspecified) | 59.1% | -9.76% | 49.2% | 74.6% |
| COc1cccc(C2(C)Nc3ccccc3-c3nc4ccccc4n32)c1 (stereo unspecified) | -5.06% | 5.7% | 27.8% | 16.2% |
| Cc1cccc(-n2ncc3c(=O)[nH]c(-n4nc(C)cc4NC(=O)c4cc5ccccc5o4)nc32)c1 | -5.22% | 49% | 100% | 102% |
| CC1(c2ccccc2)Nc2ccccc2-c2nc3ccccc3n21 (stereo unspecified) | 1.27% | 32.3% | 46.2% | 46.6% |
| CCOC(=O)c1cnc2ccc(Cl)cc2c1NCCCN(C)C | 3.83% | 74.3% | -21.7% | -1.78% |
| COc1ccc(N2CCN(C(CNC(=O)C3CCCCC3)c3ccc4c(c3)OCO4)CC2)cc1 (stereo unspecified) | 22.8% | 8.98% | 35.1% | 50.7% |
| O=C(Nc1ccc(Br)cc1)Nc1cccc(Cl)c1 | 20% | 26.8% | -8.75% | -6.59% |
| COc1ccc(-c2nonc2NC(=O)c2cccc(Cl)c2)cc1OC | 31.7% | -10.8% | -17.2% | -2.96% |
| CCOc1ccc2nc(C)cc(Nc3ccc(Br)cc3)c2c1 | 38.4% | 58.5% | 14.7% | 57.1% |
| COc1cccc(-c2nn(C)c3sc(C(=O)NCCN4CCN(c5ccccc5F)CC4)cc23)c1 | 12.4% | 82.5% | 16.7% | 4.42% |
| O=C(Nc1ccc(C23CC4CC(CC(c5ccccc5)(C4)C2)C3)cc1)c1cccs1 | -8.5% | 12.3% | 12.9% | 31.6% |
| CCOC(=O)c1cnc2c(C)cccc2c1Nc1ccc(C(C)=O)cc1 | -9.17% | 7.93% | 7.91% | -0.973% |
| CCOC(=O)C1=CN(C)C=C(C(=O)OCC)C1c1cc(Br)c(OCC)c(OC)c1 | 38.1% | 89.7% | 16.5% | 37.9% |

| Structure (SMILES) | relative % inhibition ([1]; 0.5 µM) | relative % inhibition ([1]; 5 µM) | relative % inhibition ([2]; 0.5 µM) | relative % inhibition ([2]; 5 µM) |
| --- | --- | --- | --- | --- |
| c1ccc2c(NCCc3c[nH]c4ccccc34)c3ccccc3nc2c1 | 37.7% | 89.1% | -14.3% | 29.7% |
| Cc1sc(NC(=O)c2ccco2)c(C(c2cccnc2)N2CCC(Cc3ccccc3)CC2)c1C (stereo unspecified) | -12.2% | 85.7% | 14.3% | 106% |
| CC(C)(C)c1ccc(O)c(CNC2CCCCC2)c1 | 89.9% | 90.6% | 61.1% | 81% |
| CCC(=O)Nc1nnc(Cc2ccc(OC)c(OC)c2)s1 | 16.8% | 4.14% | 0.759% | 6.51% |
| Cc1ccccc1OCCSc1nc2ccc(NC(=O)c3cccs3)cc2s1 | 11.4% | 19.4% | 18.1% | 35.8% |
| CCOc1ccc2c(c1)CN(Cc1ccc(Cl)cc1)CO2 | 15.1% | 84.1% | 16.2% | 41.4% |
| CC1CC(C)CN(C(=O)c2ccc(Cl)cc2Cl)C1 (stereo unspecified) | -0.883% | -4.96% | 1.4% | 3.37% |
| N#Cc1nc(Cc2cccc3ccccc23)oc1N1CCN(C(c2ccccc2)c2ccccc2)CC1 | -3.05% | 2.44% | 7.14% | 40.5% |
| Oc1c2c(nc3cc(-c4ccccc4)nn13)CCCC2 | 3.76% | -0.467% | -4.66% | 57.1% |
| Brc1ccc(Nc2nc3ccccc3nc2Nc2ccc(Br)cc2)cc1 | 38.5% | 103% | 55.2% | 102% |
| Cc1ccc(-c2cc(C(=O)Nc3ccc(S(=O)(=O)N4CCCCC4)cc3)[nH]n2)c(O)c1 | 18% | 51% | -1.52% | 2.43% |
| COc1cccc(NC(=O)[C@H](C(C)C)n2c(=O)[nH]c3ccccc3c2=O)c1 | 70.7% | 97.8% | 35% | 59.9% |
| Cc1ccc(Nc2nc(NCCO)c3ccccc3n2)cc1C | -7.63% | 84.7% | 38% | 53.9% |
| COc1cc2c(cc1OC)C1=NNC(=O)C1=NC(C)(C)C2 | 71.5% | 88.6% | 100% | 98.5% |
| Cn1c(=O)c2cc(C(=O)NCCCN3CCCCCC3)sc2c2ccccc21 | 13.6% | 27.4% | -1.01% | -0.0726% |
| COc1cc(OC)cc(N2C(=O)N(Cc3ccc(C(C)(C)C)cc3)c3ccccc3S2(=O)=O)c1 | 10% | 6.11% | 4.34% | 35.7% |
| COc1ccc(C(=O)NC(c2ccc(Cl)cc2Cl)c2cc(Cl)c3cccnc3c2O)cc1 (stereo unspecified) | 42.5% | 107% | 50.9% | 98.7% |
| CCc1ccc(CNCC(O)c2ccccc2)cc1 (stereo unspecified) | 9.08% | 44.3% | 3.65% | 11.4% |
| Clc1cc(Br)ccc1-c1ccc(CNCC2CCNCC2)o1 | 92.6% | 100% | 36.1% | 89.9% |
| c1ccc2cc3c(Nc4ccc(N5CCOCC5)cc4)ccnc3cc2c1 | -11.9% | 12.3% | 9.42% | 36.1% |
| COc1ccccc1CNC(=O)CCn1c(=O)[nH]c2ccccc2c1=O | 27.4% | 28.5% | -5.22% | 2.14% |
| CCN1CCN(c2c(C(=O)c3ccccc3)cnc3cc(OC)c(OC)cc23)CC1 | 2.47% | -13.5% | 12.1% | -8.91% |
| COc1ccc(-c2cc3c(nn2)-c2ccccc2C3=O)cc1 | -10.8% | 81.1% | 87.4% | 96.1% |
| CC1=C(CC(=O)c2cccc([N+](=O)[O-])c2)C(=O)c2ccccc2C1=O | 48% | 60% | 39.3% | 54.1% |
| CSc1ccccc1C(=O)Nc1nc(-c2ccccn2)cs1 | 27.3% | 92.9% | 19.1% | 96.9% |

| Structure (SMILES) | relative % inhibition ([1]; 0.5 µM) | relative % inhibition ([1]; 5 µM) | relative % inhibition ([2]; 0.5 µM) | relative % inhibition ([2]; 5 µM) |
| --- | --- | --- | --- | --- |
| CN1CCN(c2ncnc3c2[nH]c2ccc(Cl)cc23)CC1 | 9.76% | 20.1% | 2.38% | 7.14% |
| CCOc1ccc(Nc2ccnc3cc(Cl)ccc23)cc1 | -5.49% | -2.53% | 14.7% | 14.7% |
| CC(C)c1ccc(CNCC(O)c2ccccc2)cc1 (stereo unspecified) | 5.28% | 89.6% | 17.3% | 39.8% |
| CCOc1c(Br)cc(C2C(C(=O)OC)=CN(C)C=C2C(=O)OC)cc1OC | 17.4% | 88.4% | -1.2% | 68.1% |
| Cn1c(C(=O)c2cccc3ccccc23)nc2ccccc21 | 3.04% | 19.9% | 9.04% | 5.95% |
| Cc1cc(Nc2cccc(F)c2)nc(NCc2ccccc2)n1 | 28.5% | 72.2% | 24.1% | 34.6% |
| CCN(CC)CCNc1ccnc2cc3ccccc3cc12 | 99.4% | 100% | 25.4% | 43.7% |
| CCOc1cc(Br)c(C(C)NC(=O)c2cccc(OC)c2)cc1OCC (stereo unspecified) | 9.37% | 46.2% | 11.2% | 42.6% |
| OC1CCCCC1C1(NC(=S)Nc2ccccc2)CCCCC1 (stereo unspecified) | 2.55% | 71.5% | 33.8% | 90.8% |
| CCCCc1c(CCC)c(=N)c2ccccc2n1C | 16.2% | -5.38% | 18.3% | -17.8% |
| COc1ccc(C(O)(CCC(C)C)C(CN2CCOCC2)c2ccc(Cl)cc2)cc1 (stereo unspecified) | 6.71% | 94.3% | 12.1% | 25% |
| CCc1ccc(Nc2cc(C)c3ccc(O)cc3n2)cc1 | 1.9% | 99.6% | 16.3% | 56.6% |
| Oc1ccc2ccccc2c1CNc1nc2ccccc2[nH]1 | 11% | 66.5% | 6.29% | 12% |
| CCN(CC)S(=O)(=O)c1ccc(-c2csc(Nc3ccc(C)c(C)c3)n2)cc1 | 28% | 31.5% | 42.2% | 42.2% |
| CCCCCCc1cc2cc(-c3csc(C=Cc4ccccc4)n3)c(=O)oc2cc1O | 18.9% | 101% | 31.2% | 104% |
| Cc1ccnc(NC(c2cccc(OCc3ccccc3)c2)c2ccc3cccnc3c2O)c1 (stereo unspecified) | 14.9% | 96.4% | 9.51% | 57.2% |
| Cc1cc(Nc2ccc(Cl)cc2)n2nc(C(F)(F)F)nc2n1 | 4.02% | -6.02% | 7.36% | -10.1% |
| CCOc1ccc(N2C(N)=NC(N)=NC2(C)C)cc1 | 3.66% | -20.1% | -17.5% | -10.7% |
| COc1ccc(CNC2CCN(c3ccc(NC(=O)c4cccc(Cl)c4)cc3)CC2)cc1OC | -12.4% | 79% | -4.13% | -22% |
| COc1ccc(CCNC(=O)c2cc(S(=O)(=O)N3CC(C)CC(C)C3)ccc2Sc2ccc(F)cc2)cc1OC (stereo unspecified) | 10.1% | -11.3% | 17.9% | 20.1% |
| COc1ccc(C(=O)NC(c2ccccc2Cl)c2cc(Cl)c3cccnc3c2O)cc1 (stereo unspecified) | 5.42% | 49.4% | 18.6% | 38.6% |
| CCCCNc1nc(NC(C)(C)C)nc(NC(C)(C)C)n1 | -7.87% | 40.6% | 31.7% | 43.5% |
| CN(C)CCCNCc1ccc(-c2ccc(F)c(Cl)c2)o1 | 32.7% | 99.5% | 7.27% | 20.8% |
| COc1ccc(CCN2C(=O)c3[nH]nc(-c4cc(Cl)c(C)cc4O)c3C2c2ccccc2F)cc1 (stereo unspecified) | 1.69% | -0.844% | 30.2% | 51.9% |
